These results are taken from PubChem BioAssay AID2177 (The Scripps Research Institute Molecular Screening Center, 2009).

Screen size: about 320,000 compounds; about 1,200 (0.38%) were called active. The sample holds actives, similar compounds and a random draw of the others, so the mix is not that of the screen. Values without a mark were called inactive.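 Rule for the calls: active = inhibition above the screen-wide mean plus 3 SD, limit set per campaign (cut at about 26% in these data); inactive = the rest.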

The target in this assay is Acyl-protein thioesterase 2 (Homo sapiens) (UniProt O95372). Put plainly: inhibition of human lysophospholipase 2 – biochemical, fluorescence polarization, FP-Rh probe ABPP, counter-screen for PME1 inhibitor project, primary screen (AID 2177).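 Note: 0% = LYPLA2 with DMSO and 100% = wells lacking LYPLA2 enzyme.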 The following applies: recombinant LYPLA2, FP-Rh probe fluorescence polarization; at 5.9 µM; active compounds read high. (Fluorescence polarisation rises when a labelled molecule tumbles more slowly, as on binding a larger partner.)
Acyl-protein thioesterase 2 (Homo sapiens), sequence (O95372 whole entry, looked up): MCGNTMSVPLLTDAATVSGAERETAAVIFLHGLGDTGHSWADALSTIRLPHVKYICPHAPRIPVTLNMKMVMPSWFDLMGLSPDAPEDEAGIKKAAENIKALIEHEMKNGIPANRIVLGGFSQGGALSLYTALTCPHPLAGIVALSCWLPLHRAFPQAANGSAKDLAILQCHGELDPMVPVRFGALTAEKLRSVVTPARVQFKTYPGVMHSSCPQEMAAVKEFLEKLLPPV
As a reminder, the inhibition is the drop in the measured response relative to a control, in per cent. Turning to `Cn1c(=O)cc(OCCCC(=O)N2CCN(Cc3ccc4c(c3)OCO4)CC2)c2ccccc21`, the inhibition is 9.58%.

With `COc1ccc(OC)c(NC(=O)c2cccc(S(=O)(=O)N3CCN(C(C)=O)CC3)c2)c1`, the inhibition is -0.81%.

With `Cc1ccc(Cl)cc1NC(=O)C1CCCN(c2cnccn2)C1` (stereo not given), the inhibition is -0.03%.

As for `O=C(N/N=C/c1cccc(OC(=O)c2ccc([N+](=O)[O-])cc2)c1)c1cccnc1`, the inhibition is -5.79%.

`O=C(Nc1ccccc1Cl)/C(Cl)=C(\Cl)S(=O)c1ccccc1` (stereo not given): the inhibition was -37.3%.

On to `COc1c(C)c2c(c(O)c1C/C=C(\C)CCC(=O)O)C(=O)OC2`, for which the inhibition was 1.01%.

In the case of `COc1ccc(NC(=O)NCCN2CCN(c3ccc(C)cc3)CC2)c(Cl)c1`, the inhibition is -3.78%.

Take `CCN(CC)C(=O)CC1(c2ccccc2OC)CCOC(C(C)C)C1` (stereo not given): the inhibition is 27.5% (active).

For the molecule `COc1ccccc1OCC(=O)O/N=C(\N)c1ccccn1`, the inhibition is -1.78%.

With `CCOc1ccccc1N1CCN(C(=O)COc2ccc3c(C)cc(=O)oc3c2)CC1`, the inhibition is -4.36%.

With `CC(C(=O)Nc1ccc(O)c(C(=O)O)c1)N1C(=O)/C(=C/c2cccs2)SC1=S` (stereo not given), the inhibition was 2.96%.

As for `Cc1nn(Cc2ccccc2)c(C)c1CNC(=O)c1ccc(F)c(S(=O)(=O)N2CCOCC2)c1`, the inhibition is 29.7% (active).

As to `Cc1ccc(N2CCN(C3=NC(=O)/C(=C\c4cccs4)S3)CC2)cc1`, the inhibition was 51.7% (active).

For the molecule `CCN(CC)C(=O)CSc1nnc(C2CCCCC2)o1`, the inhibition is 6.58%.

For `CC(=O)c1cc2c(cc1N)OCO2`, the inhibition was -2.04%.

Regarding `O=C(O)c1ccc(/C=N/NC(=S)NCc2ccccc2)cc1`, the inhibition is -7.47%.

In the case of `COc1ccc(CC(=O)Nc2nc(-c3ccc(F)c(F)c3)cs2)cc1OC`, the inhibition was -13.7%.

Turning to `Nc1nc(SCC(=O)Nc2ccc(Cl)cc2C(F)(F)F)n[nH]1`, the inhibition is 9.87%.

Consider `O=C(CCl)NNc1cccc(Cl)n1`, for which the inhibition was -5.01%.

In the case of `O=[N+]([O-])c1ccc(F)cc1Oc1nc(-c2cccnc2)nc2ccccc12`, the inhibition is -3.66%.

Consider `COc1ccccc1N1CCC(N2CCN(CC(C)(C)C)C(CCO)C2)CC1` (stereo not given), for which the inhibition was -1.78%.

With `CC(C)OCCCNC(=O)CN1C(=O)/C(=C/c2ccccc2F)Oc2ccccc21`, the inhibition is -0.43%.

On to `CCOC(=O)c1cc(NC(=O)SCC(=O)O)c(C)nc1C`, for which the inhibition is 4.19%.

Take `COc1ccc(-c2nc(CS(=O)CC(=O)NCc3ccccn3)c(C)o2)cc1` (stereo not given): the inhibition was 27.8% (active).

Consider `Cc1ccccc1NC(=O)CSC1=NCCN1`, for which the inhibition is 0.07%.

For `O=C(c1ccc2c(c1)N(Cc1ccc(F)cc1)C(=O)c1ccccc1S2(=O)=O)N1CCN(c2ccccn2)CC1`, the inhibition was 1.84%.

Consider `Oc1ccc(N=Cc2c(O)ccc3ccccc23)cc1`, for which the inhibition is 32.3% (active).

For `CCN(CC)c1ccc(C(=O)NNC(=O)CCc2nc3ccccc3c(=O)[nH]2)cc1`, the inhibition was 26.9% (active).

On to `CCOC(=O)c1cc(=O)c2ccc(OCc3ccccc3)cc2o1`, for which the inhibition is -1.62%.

For the molecule `CCc1ccc(NC(=O)c2ccc(Cn3cc([N+](=O)[O-])cn3)cc2)cc1`, the inhibition is 32% (active).

As to `CC1CC(NC(=O)/C(C#N)=C/c2ccc[nH]2)CC(C)(C)C1` (stereo not given), the inhibition was 0.74%.

Consider `COC(=O)c1ccc(S(=O)(=O)N(CCO)Cc2ccccc2)n1C`, for which the inhibition is 7.11%.

For `O=C(CCCN1C(=O)C2C3C=CC(C3)C2C1=O)N1CCN(c2ccccc2)CC1` (stereo not given), the inhibition was -3.87%.

Consider `COCCc1nn2c(=O)cc(COC(=O)c3cc(OC)c(OC)c(OC)c3)nc2s1`, for which the inhibition was 7.86%.

Turning to `Cc1ccccc1N1CCN(CCCOc2ccc3c(C)cc(=O)oc3c2)CC1`, the inhibition was 15.9%.

For the molecule `Cc1ccsc1/C=C1\SC(N2CCOCC2)=NC1=O`, the inhibition was 1.19%.

As for `CCCCCCOc1ccc(OC(=O)c2cccnc2)cc1`, the inhibition was 49.8% (active).

In the case of `COc1ccc(C(C#N)Nc2ccc(C)cc2)cc1` (stereo not given), the inhibition was 29.2% (active).

On to `Cc1ccc(N2CCN(/N=C/c3cccs3)CC2)cc1`, for which the inhibition was 6.07%.

Take `O=C(COc1ccc(Cl)cc1)N1CCN(c2cccc(C(F)(F)F)c2)CC1`: the inhibition was 69.5% (active).

`CCOc1ncccc1C(=O)N(CC)CC(=O)Nc1ccc(NC(C)=O)cc1`: the inhibition is -2.58%.

As to `CCOC(=O)c1cc2cc(-c3c(C(=O)OCC)oc4cc(O)cc(O)c4c3=O)ccc2o1`, the inhibition was 33.9% (active).

Take `COc1ccc([N+](=O)[O-])cc1C1NN=C(c2cccc3ccccc23)S1` (stereo not given): the inhibition is 7.57%.

For `O=C(COc1ccc(NC(=O)c2ccccc2[N+](=O)[O-])cc1)c1ccc(F)cc1`, the inhibition is 43.8% (active).

As to `COc1ccc(N2CCN(C(=O)c3cccs3)CC2)cc1`, the inhibition was 8.83%.

Regarding `COc1cc(C(=O)NCc2ccc3c(c2)cc(C)n3C)cc(OC)c1OC`, the inhibition was 6.1%.

Take `N#Cc1c(/N=C/N2CCCC2)oc(-c2ccccc2)c1-c1ccccc1`: the inhibition is 4.8%.

Take `COc1ccccc1C(=O)NC(CCSC)C(=O)N1CCN(C(C)=O)CC1` (stereo not given): the inhibition was -2.46%.

Turning to `COc1ccc(NC(=O)c2ccccc2[N+](=O)[O-])cc1OC`, the inhibition is -0.83%.

Turning to `O=C(Nc1ccccc1N1CCOCC1)c1ccncc1`, the inhibition is -4.72%.

Consider `O=C(COC(=O)c1ccccc1)Nc1ccccc1Sc1ccccc1`, for which the inhibition is -10.2%.

For the molecule `CC(OC(=O)CCC(=O)c1ccccc1)C(=O)Nc1ccc(F)cc1` (stereo not given), the inhibition is -5.12%.

Take `COC(=O)c1sc(=S)n(-c2ccc(Cl)cc2)c1C`: the inhibition was 1.95%.

`CC(=O)Nc1ccc(N2C(=O)CCC2=O)cc1C`: the inhibition is 2%.

As to `COc1ccc(/C=C/C(=O)Nc2c(C)nn(C)c2C)cc1COc1ccc(Br)cc1`, the inhibition is -4.58%.

In the case of `Cc1nc([N+](=O)[O-])cn1CC(=O)Nc1ccc2c(c1)OCO2`, the inhibition was 27.6% (active).

With `CCOC(=O)N1CCN(C(=O)Cc2ccc(-n3c(=S)[nH]c4ccccc4c3=O)cc2)CC1`, the inhibition was 3.58%.

As for `Cn1cc(CNC(=O)c2ccc(OC3CCN(Cc4ccccn4)CC3)cc2)cn1`, the inhibition was 11%.

For the molecule `CCN(CC)CCNC(=O)c1sc2ncn(CC(=O)Nc3ccc(C)c(Cl)c3)c(=O)c2c1C`, the inhibition is 32.4% (active).

Regarding `COc1cccc(OC)c1C(=O)NC(=S)Nc1ccc(N2CCOCC2)c(Cl)c1`, the inhibition is -0.51%.

Regarding `O=C(O)CC(Cc1ccccc1)C(=O)Nc1ccc([N+](=O)[O-])cc1` (stereo not given), the inhibition was -0.26%.

With `Cn1nc(C(F)(F)F)c2cc(NC(=O)OCC(C)(C)C)sc21`, the inhibition was -2.17%.

As for `Cc1c(C)c2ccc(OCC(=O)N3CCN(c4cccc(Cl)c4)CC3)cc2oc1=O`, the inhibition was 49.8% (active).

With `CCNC(=S)N1CCN(C(=O)c2ccco2)CC1`, the inhibition is 2.65%.

With `Cc1ccccc1N1CCN(CCCN2C(=O)C3CCCCN3C2=O)CC1` (stereo not given), the inhibition is -1.82%.

As for `O=C(c1ccco1)N1CCN(C(=S)Nc2cc(F)cc(F)c2)CC1`, the inhibition was 33.1% (active).

In the case of `O=C(CN1CCN(C(=O)c2ccco2)CC1)Nc1ccc2c(c1)OCO2`, the inhibition is -2.14%.

For `O=S(=O)(/N=C(/Nc1ccccc1)c1ccccc1)c1cccs1`, the inhibition is 1.19%.

Take `COc1ccc2c(c1)C=CC1(O2)N(CCO)c2ccccc2C1(C)C` (stereo not given): the inhibition is -20.1%.

Turning to `CCc1nnc(NC(=O)CSc2nnnn2-c2cccc(C(C)=O)c2)s1`, the inhibition was 0.16%.

Turning to `Cc1ccc(N2CCN(c3ccc(C)cc3)C2c2ccccn2)cc1`, the inhibition is 3.84%.

Regarding `Cc1ccc(/C=N/NC(=O)COc2ccccc2-c2ccccc2)cc1`, the inhibition was 2.18%.

In the case of `CCC(=C/c1sc2ccc3ccccc3c2[n+]1C)/C=C1\Sc2ccc3ccccc3c2N1C`, the inhibition is 40.1% (active).

As to `COc1ccccc1N1CC(C(=O)NCCN2C(=O)S/C(=C\c3cccnc3)C2=O)CC1=O` (stereo not given), the inhibition is 1.85%.

With `O=C1/C(=C\c2ccccc2Cl)SC(=S)N1CCC(=O)N1CCCc2ccccc21`, the inhibition was -1.32%.

On to `COc1ccc(-c2cc(C(=O)N3CCN(c4ccc(F)cc4)CC3)no2)cc1`, for which the inhibition is 8.33%.

Turning to `O=C(CN1C(=O)CSc2ncccc21)N1CCOCC1`, the inhibition is -0.09%.

Turning to `CC(=O)C12CC(C)=C(C)CC1CC1C3CCC4=CC(=O)CCC4(C)C3CCC12C` (stereo not given), the inhibition is -4.85%.

As to `O=C1C=C(c2cccc(Cl)c2)C[C@@H](c2ccc(F)cc2)C1`, the inhibition is 0.27%.

Consider `CCC(NC(=O)C1CCCC1)c1ccc(C)cc1` (stereo not given), for which the inhibition is 0.26%.

`O=C(COC(=O)c1cc([N+](=O)[O-])ccc1NCc1ccccc1)NC1CCCCC1`: the inhibition was 12%.

As to `CCOC(=O)c1c(-c2ccccc2)oc2ccc(OCC(=O)NN)cc12`, the inhibition is -13%.

`Cc1cc(OCCCCOc2ccc(C#N)cc2)ccc1[N+](=O)[O-]`: the inhibition is 19.5%.

With `C[N+]1(CC(O)COc2ccccc2)CCN(C(=O)c2ccc([N+](=O)[O-])cc2)CC1` (stereo not given), the inhibition was -1.46%.

As for `COc1ccc(N2CCN(C(=O)c3ccc4c(Cl)c5c(nc4c3)CCCC5)CC2)cc1`, the inhibition is 7.7%.
